# From PubChem BioAssay
# Methyltransferases – Primary Screen for Target Class Profiling of Small Molecule Inhibitors of Methyltransferases. AID 1745853, 2022. purified enzyme, MTase-Glo SAH luminescence; active compounds read low. calls only at 40 µM. 25,000 compounds, 3.9% hits; call rule not given here
#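 Each enzyme was assayed with SAM and its substrate. SAH formation detected by MTase-Glo luminescence; single-point 40 uM screen[…].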
# * = called active by the depositor; i = inactive; + = active, no number. The full list was thinned out, with hits kept by preference. % is set by controls: 0 for no effect and ±100 for the full control effect.
SMILES,Methyltransferases
O=c1[nH]ccc2nc(-c3ccc(CN4CCC(c5nc(-c6ccccn6)n[nH]5)CC4)cc3)c(-c3ccccc3)cc12,+
COc1ccccc1CNC(=O)C1c2c(n(C)c3ccccc23)SCC(=O)N1c1cc(Cl)ccc1OC (configuration not stated),i
CCC(C)NC(=O)c1ccc2c(=O)n(C(C)C)c3nn(CC(=O)NCc4ccc(F)cc4)c(=O)n3c2c1 (configuration not stated),i
COCCN(C)Cc1ccc2nc3sc(C(=O)N(C)C4CCCCC4)cn3c2c1,+
Cc1ccccc1NC(=O)CSc1nnc2n(CC(C)C)c(=O)c3ccc(C(=O)NC(C)C)cc3n12,i
COc1ccc(Nc2nc3c(S(=O)(=O)c4ccc(F)cc4)nnn3c3ccccc23)c(OC)c1,i
Cc1ccccc1CCN1C(=O)c2cc3ccccc3n2CC1(C)C(=O)NCCC(C)C (configuration not stated),i
COc1ccc(CNC(=O)CCCc2nnc3n4nc(C)nc4c4ccccc4n23)cc1,i
CC1(C)[C@@H](O)CC[C@]2(C)[C@H]3CC=C4[C@@H]5C[C@](C)(C(=O)O)CC[C@]5(C)CC[C@@]4(C)[C@]3(C)CC[C@@H]12,+
CC1(C(=O)NC2CCCC2)Cn2cnc(C(=O)NCCc3ccc(Cl)cc3)c2C(=O)N1C1CC1 (configuration not stated),i
CCc1cc2c(cc3n2CC(C)(C(=O)NC2CCCCCC2)N(Cc2cccc(Cl)c2)C3=O)s1 (configuration not stated),i
COc1cccc(CNC(=O)Cn2nc3n(CC(C)C)c(=O)c4ccccc4n3c2=O)c1,i
O=C(CSc1nnc2n(CCc3ccccc3)c(=O)c3ccccc3n12)Nc1cccc(F)c1,i
Oc1ccc(/C=C/c2ccc(/C=C/c3ccc(O)cc3)c(Br)c2)cc1,i
Nc1nc(F)nc2c1ncn2[C@@H]1O[C@H](CO)[C@@H](O)[C@@H]1O,i
Cc1ccc(N2C(=O)c3cc4sccc4n3CC2(C)C(=O)NC2CCCCCCC2)cc1C (configuration not stated),i
COc1ccccc1OCCNCC(O)CCOc1cccc2[nH]c3ccccc3c12 (configuration not stated),+
O=C(CCc1ccccc1)N1CCCC(CN2CCCC2)CC1 (configuration not stated),i
Cc1ccc(Cl)cc1NC(=O)CSc1nnc2n(CC(C)C)c(=O)c3ccccc3n12,i
CCOCCCNC(=O)CCc1nnc2n(Cc3ccccc3Cl)c(=O)c3ccccc3n12,i
CC(C)C[C@H](C(=O)O)c1cc(-c2ccc(C(F)(F)F)cc2)cc(-c2ccc(C(F)(F)F)cc2)c1,+
Cn1c(=O)c2[nH]c(-c3ccc(S(=O)(=O)O)cc3)nc2n(C)c1=O,+
CC(C)CCN1C[C@@H]2C[C@H]1C(=O)N(Cc1cccnc1)c1ccccc1O2,i
CCC(C)C(=O)OC[C@H]1O[C@H](O[C@H]2O[C@H](CO)[C@@H](O)[C@H](O)[C@H]2O)[C@H](O)[C@@H](O)[C@@H]1O (some centres not stated),i
COC(=O)c1ccc(O[C@@H]2O[C@H](CO)[C@@H](O)[C@H](O)[C@H]2O)c(OC)c1,i
SMILES,Methyltransferases
O=C(Nc1ccc(F)cc1F)N1Cc2c(sc3c2CCCC3)-n2cccc2C1c1cccc(F)c1 (configuration not stated),i
CCOC(=O)c1cc2n(n1)CC(C)(C(=O)NCc1ccccc1)N(c1ccc(OCC)cc1)C2=O (configuration not stated),i
Cc1cc2c(cc3n2CC(C)(C(=O)NC2CCCCCC2)N(C2CCCC2)C3=O)o1 (configuration not stated),i
Clc1ccc(C(Cn2ccnc2)OCc2c(Cl)cccc2Cl)c(Cl)c1 (configuration not stated),+
COc1cccc(CNC(=O)CCc2nnc3n(CCC(C)C)c(=O)c4ccccc4n23)c1,i
c1cc(NC2CCNCC2)nc(-c2cnc3ccccn23)c1,+
CCc1ccccc1N1C(=O)c2cc(C(C)(C)C)nn2CC1(C)C(=O)NCCC(C)C (configuration not stated),i
C=C1C(=O)O[C@@H]2/C=C(\CO)CC/C=C(\CO)[C@H](OC(C)=O)C(OC(=O)C(C)CC)C12 (some centres not stated),i
CCCN1C(=O)c2cc(C(=O)NCc3ccccc3F)nn2CC1(C)C(=O)NC1CCCC1 (configuration not stated),i
CCCCOc1ccccc1-c1cc2n(n1)CC(C)(C(=O)NC1CCCCC1)N(CC)C2=O (configuration not stated),i
CCOc1ccccc1CN1C(=O)c2cc3sccc3n2CC1(C)C(=O)NC1CCCC1 (configuration not stated),i
CCCn1c(=O)c2cc(Cl)ccc2n2c(SCC(=O)NC(C)CC)nnc12 (configuration not stated),i
Cc1cc2c(cc3n2CC(C)(C(=O)NC2CCCCCC2)N(CCN(CC(C)C)CC(C)C)C3=O)o1 (configuration not stated),i
NCCOc1cc(C(=O)Nc2cc(OCCN)c3ccccc3n2)nc(C(=O)Nc2cc(OCCN)c3ccccc3n2)c1,+
CCCN1C(=O)c2cc(C(=O)NCc3ccc(F)cc3)nn2CC1(C)C(=O)NC1CCCC1 (configuration not stated),i
COC(=O)c1ncn2c1C(=O)N(Cc1ccccc1C)C(C)(C(=O)NC1CCCCC1)C2 (configuration not stated),i
COC(=O)C(C)(N)Cc1ccc(O)cc1 (configuration not stated),i
COc1ccc(OC)c(CCN2C(=O)c3cc4sccc4n3CC2(C)C(=O)NC2CCCC2)c1 (configuration not stated),i
O=C(c1ccc(Cl)c([N+](=O)[O-])c1)N1CCN(c2ccccc2F)CC1,i
C[C@H](/C=C/[C@@]1(O)[C@H](C)CC(=O)CC1(C)C)O[C@@H]1O[C@H](CO[C@@H]2OC[C@@H](O)[C@H](O)[C@H]2O)[C@@H](O)[C@H](O)[C@H]1O,i
CCCN1C(=O)c2cc(C(=O)NCCN(C)C)nn2CC1(C)C(=O)NC1CCCC1 (configuration not stated),i
Cc1ccccc1N1C(=O)c2cc3sccc3n2CC1(C)C(=O)NC1CCCCCC1 (configuration not stated),i
CC1CCN(CCCNC(=O)CCc2nnc3n(Cc4ccccc4Cl)c(=O)c4ccccc4n23)CC1,+
CCc1ccc(CN2C(=O)c3cc(-c4ccco4)nn3CC2(C)C(=O)NCCC(C)C)cc1 (configuration not stated),i
Cc1ccc(CCNC(=O)CCc2nnc3n(Cc4ccccc4)c(=O)c4ccccc4n23)cc1,i
SMILES,Methyltransferases
CC1=CCC[C@@H]2[C@](CCc3ccoc3)(C(=O)O)[C@H](C)CC[C@@]12C,i
COc1cccc(CNC(=O)Nc2cccc(-c3ccc(N4CCCCC4)nn3)c2)c1,i
C=CC(=O)Nc1ccc(CN2C(=O)N(c3cc(OC)cc(OC)c3)Cc3cnc(Nc4ccc(N5CCN(C)CC5)cc4)nc32)cc1,+
COc1cc2c(Nc3ccc(Cl)c(Cl)c3F)ncnc2cc1OCC1C[C@@H]2CN(C)C[C@@H]2C1 (some centres not stated),+
COC(=O)c1cc2n(n1)CC(C)(C(=O)NC1CCCCC1)N(c1ccc(C)cc1C)C2=O (configuration not stated),i
C=C1C(=O)OC2C1C(O)CC1(C)C(O)CCC(C=O)C21 (configuration not stated),i
COc1cc(O)cc(/C=C/c2ccc(O[C@@H]3O[C@H](CO)[C@@H](O)[C@H](O)[C@H]3O)cc2)c1,i
CCN(CCCNC(=O)CCCc1nnc2n3nc(C)nc3c3ccccc3n12)c1cccc(C)c1,i
